According to ChEMBL document CHEMBL1157539, “Thousands of chemical starting points for antimalarial lead identification” (Nature, 2010):

What follows are compounds tested on Plasmodium falciparum (assay: GSK_TCMDC: Inhibition of Plasmodium falciparum 3D7 in whole red blood cells, using parasite LDH activity as an index of growth. Test compounds present at 2uM).
Assay type: functional

SMILES | Inhibition
CC(C)(CNC(=O)[C@H]1CCCN1)c1nc(-c2ccc(Cl)c(O)c2)c(-c2ccncc2)[nH]1.Cl | 86%
Oc1ccc2[nH]c(-c3ccc(F)cc3F)nc2c1CN1CCC(O)(c2ccccc2)CC1 | 96%
COc1ccccc1C1CC(c2ccc(Br)cc2)=NN1C(=O)c1ccccc1 (stereo unspecified) | 85%
COc1ccc(S(=O)(=O)Nc2cc(C)cc(Br)c2OC)cc1N1CCN(C(=O)C(Cl)(Cl)Cl)CC1.Cl | 91%
O=C(Nc1ccc(Oc2ccccc2)cc1)N(CCN1CCCC1)Cc1ccc(-c2ccc(CN3CCNCC3)cc2)cc1.O=C(O)C(F)(F)F | 88%
Cc1ccc(CNC(=O)[C@H](CC(C)C)Nc2cc(C)nc(Nc3ccccc3)n2)cc1.O=C(O)C(F)(F)F | 97%
Cc1ccc(NC(=S)NC2CCN(CCCCCNC(=O)/C=C/c3ccc(Cl)c(Cl)c3)CC2)cc1Cl | 100%
CCCCCN1C(=O)C(c2ccccc2)(c2ccccc2)N=C1N | 97%
O=C(NCC1CCN(CCN2CCC(c3cn(CCO)c4ccccc34)CC2)CC1)c1ccc(-c2ccc(C(F)(F)F)cc2)cc1 | 100%
Fc1ccc(-c2cc(NCCCn3ccnc3)nc(-c3cccnc3)n2)cc1 | 99%
COc1ccc2nc3cc(Cl)ccc3c(NCCCCNc3c4ccc(Cl)cc4nc4ccc(OC)cc34)c2c1 | 99%
CN(C)CCOc1cc(NC(=O)/C=C/c2cccc3ccccc23)ccc1I | 98%
CCN(CC)/C(=N/C(=N)NCc1ccc(Cl)cc1Cl)NCCCCCCN/C(=N\C(=N)NCc1ccc(Cl)cc1Cl)N(CC)CC | 100%
COc1ccc(CNCc2cccc(-c3ccc(-c4nc5ccccc5[nH]4)cc3)c2)cc1.O=C(O)C(F)(F)F | 100%
CN(C)CCCNC(=O)c1ccccc1Sc1ccccc1C#N.Cl | 89%
Nc1nc2c(ncn2OC[C@H](CO)OCP(=O)(O)O)c(=O)[nH]1 | 94%
CCc1ccc(-n2cc(C(=O)c3cc(Br)ccc3O)cc(C#N)c2=O)cc1 | 97%
Cn1nc(-c2ccccc2F)c2cc(C(=O)Nc3cccnc3)sc21 | 92%
COc1cc2c(cc1S(=O)(=O)c1ccc(COc3ccc(C(F)(F)F)cc3)cc1)CNCC2.Cl | 100%
CCOc1ccc(C(=O)Nc2cc3c(c(C(F)(F)F)c2)CCNC3)cc1Cl.Cl | 91%
Cc1cccc(CNc2nc(C)cc(NCCC(=O)NCc3cccc(F)c3)n2)c1.O=C(O)C(F)(F)F | 84%
CS(=O)(=O)Nc1cccc(-c2cnc3[nH]cc(-c4ccc(CCC(=O)O)cc4)c3c2)c1 | 98%
COc1ccc(Nc2nc(C)cc(NCc3ccc(-c4c(C)noc4C)cc3)n2)cc1 | 99%
Cc1cc(N[C@@H](CC(C)C)C(=O)Nc2ccccc2)nc(NCCc2ccccc2)n1.O=C(O)C(F)(F)F | 100%
COc1ccc2ccccc2c1CCCCN1CCN(CC(c2ccc(F)cc2)N2CCC(N3CCCC3)CC2)CC1.O=C(O)C(F)(F)F (stereo unspecified) | 99%
Cc1c(C(=O)N(C)C)sc2c1c(=O)n(Cc1ccccc1)c(=O)n2CC(=O)Nc1ccccc1F | 97%

These compounds were tested on Plasmodium falciparum (assay: GSK_TCMDC: Inhibition of Plasmodium falciparum Dd2 in whole red blood cells, using parasite LDH activity as an index of growth. Test compounds present at 2uM).
Assay type: functional

SMILES | Inhibition
NC(=O)c1sc(-n2cnc3ccccc32)cc1OCc1ccccc1[N+](=O)[O-] | 46%
O=C(NCCCCN1CCC(c2ccc([N+](=O)[O-])cc2)CC1)c1ccc(NC(=O)c2ccc(Cl)cc2)cc1 | 55%
Cc1cccc(N2C(N)=NC(N)=NC2(C)C)c1C.Cl | 0%
COc1cc2c(cc1C(F)(F)F)N(C(=O)Nc1cc(F)cc(-c3cncnc3)c1)CC2 | 52%
CCCCCCOc1ccc(C(=O)N[C@H]2CCN(CCCCCNC(=O)/C=C/c3ccc(Cl)c(Cl)c3)C2)cc1 | 25%
Cc1sc(CNCCCNc2cc(=O)c3ccccc3[nH]2)c(I)c1C.Cl | 48%
CCn1cc(C=C2Oc3c(ccc(O)c3CN3CCCCC3)C2=O)c2cc(OC)ccc21 | 99%
CS(=O)(=O)Nc1cccc(-c2cnc3[nH]cc(-c4ccc(CN)cc4)c3c2)c1 | 95%
CCCCN1CCN(CCCCNc2c3ccccc3nc3ccccc23)CC1.Cl | 5%
COc1cc(Nc2ccnc3cc(-c4ccncc4)ccc23)cc(OC)c1OC.Cl | 39%
CN(c1ccc2c(c1)nc(NCc1ccc(F)cc1)n2C)c1ccnc(Nc2ccc(CS(C)(=O)=O)cc2)n1.Cl | 79%
CC1CN(Cc2cccc(-c3ccc(-c4nc5ccccc5[nH]4)cc3)c2)CC(C)O1.O=C(O)C(F)(F)F (stereo unspecified) | 88%
CO.Cc1nc(N)nc(N)c1OCc1cccc2c1ccc1ccccc12.Cl | 16%
Cc1cccc2nc(-c3cccc(-c4ccc(NC(=O)Cc5ccc[n+]([O-])c5)cc4)c3)[nH]c12 | 87%
CC(C)(CNC(=O)[C@H]1CCCN1)c1nc(-c2ccc(Cl)c(O)c2)c(-c2ccncc2)[nH]1.Cl | 95%
Oc1ccc2[nH]c(-c3ccc(F)cc3F)nc2c1CN1CCC(O)(c2ccccc2)CC1 | 70%
COc1ccccc1C1CC(c2ccc(Br)cc2)=NN1C(=O)c1ccccc1 (stereo unspecified) | 59%
COc1ccc(S(=O)(=O)Nc2cc(C)cc(Br)c2OC)cc1N1CCN(C(=O)C(Cl)(Cl)Cl)CC1.Cl | 66%
O=C(Nc1ccc(Oc2ccccc2)cc1)N(CCN1CCCC1)Cc1ccc(-c2ccc(CN3CCNCC3)cc2)cc1.O=C(O)C(F)(F)F | 90%
Cc1ccc(CNC(=O)[C@H](CC(C)C)Nc2cc(C)nc(Nc3ccccc3)n2)cc1.O=C(O)C(F)(F)F | 19%

SMILES | Inhibition
Cc1ccc(NC(=S)NC2CCN(CCCCCNC(=O)/C=C/c3ccc(Cl)c(Cl)c3)CC2)cc1Cl | 56%
CCCCCN1C(=O)C(c2ccccc2)(c2ccccc2)N=C1N | 68%
O=C(NCC1CCN(CCN2CCC(c3cn(CCO)c4ccccc34)CC2)CC1)c1ccc(-c2ccc(C(F)(F)F)cc2)cc1 | 100%
Fc1ccc(-c2cc(NCCCn3ccnc3)nc(-c3cccnc3)n2)cc1 | 70%
COc1ccc2nc3cc(Cl)ccc3c(NCCCCNc3c4ccc(Cl)cc4nc4ccc(OC)cc34)c2c1 | 99%
CN(C)CCOc1cc(NC(=O)/C=C/c2cccc3ccccc23)ccc1I | 7%
CCN(CC)/C(=N/C(=N)NCc1ccc(Cl)cc1Cl)NCCCCCCN/C(=N\C(=N)NCc1ccc(Cl)cc1Cl)N(CC)CC | 99%
COc1ccc(CNCc2cccc(-c3ccc(-c4nc5ccccc5[nH]4)cc3)c2)cc1.O=C(O)C(F)(F)F | 60%
CN(C)CCCNC(=O)c1ccccc1Sc1ccccc1C#N.Cl | 3%
Nc1nc2c(ncn2OC[C@H](CO)OCP(=O)(O)O)c(=O)[nH]1 | 61%
CCc1ccc(-n2cc(C(=O)c3cc(Br)ccc3O)cc(C#N)c2=O)cc1 | 30%
Cn1nc(-c2ccccc2F)c2cc(C(=O)Nc3cccnc3)sc21 | 82%
COc1cc2c(cc1S(=O)(=O)c1ccc(COc3ccc(C(F)(F)F)cc3)cc1)CNCC2.Cl | 89%
CCOc1ccc(C(=O)Nc2cc3c(c(C(F)(F)F)c2)CCNC3)cc1Cl.Cl | 1%
Cc1cccc(CNc2nc(C)cc(NCCC(=O)NCc3cccc(F)c3)n2)c1.O=C(O)C(F)(F)F | 13%
CS(=O)(=O)Nc1cccc(-c2cnc3[nH]cc(-c4ccc(CCC(=O)O)cc4)c3c2)c1 | 78%
COc1ccc(Nc2nc(C)cc(NCc3ccc(-c4c(C)noc4C)cc3)n2)cc1 | 50%
Cc1cc(N[C@@H](CC(C)C)C(=O)Nc2ccccc2)nc(NCCc2ccccc2)n1.O=C(O)C(F)(F)F | 87%
COc1ccc2ccccc2c1CCCCN1CCN(CC(c2ccc(F)cc2)N2CCC(N3CCCC3)CC2)CC1.O=C(O)C(F)(F)F (stereo unspecified) | 73%
Cc1c(C(=O)N(C)C)sc2c1c(=O)n(Cc1ccccc1)c(=O)n2CC(=O)Nc1ccccc1F | 98%
